According to PubChem BioAssay (NCI):
The panel holds about 79,000 compounds, 15% with a hit somewhere; the sample as a whole holds those more often. No stated cut-off is given here; in the data, active means growth inhibition above about 70%; inactive means the rest.

Experiments:
[1] = NCI Yeast Anticancer Drug Screen. Data for the rad50 strain (AID 155);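 further: 0% = growth of vehicle-only cultures of the same strain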; settings: S. cerevisiae rad50 strain growth inhibition; at 50.0 µM; stronger effect = higher value
Outline: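 DNA repair mutant yeast, compound exposure, growth read-out; inhibition is taken relative to vehicle.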

[2] = NCI Yeast Anticancer Drug Screen. Data for the mec2-1 strain (AID 157); settings: S. cerevisiae mec2-1 strain, at 50.0 µM, stronger effect = higher value
Outline: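 Yeast mec2-1 mutant treated with compound. Readout: growth inhibition vs vehicle controls.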

[3] = NCI Yeast Anticancer Drug Screen. Data for the sgs1 mgt1 strain (AID 161);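 further: 0% = growth of cultures given vehicle only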; settings: S. cerevisiae sgs1 mgt1 strain, at 50.0 µM, stronger effect = higher value
Outline: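 Read-out: growth inhibition vs vehicle controls. Cells: mutant yeast strain deficient in DNA damage repair.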

[4] = NCI Yeast Anticancer Drug Screen. Data for the cln2 rad14 strain (AID 165);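 further: 0% = growth equal to vehicle treated cultures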; settings: S. cerevisiae cln2 rad14 strain, at 50.0 µM, stronger effect = higher value
Outline: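 cln2 rad14 yeast strain; compound exposure; growth inhibition read vs vehicle controls.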

[5] = NCI Yeast Anticancer Drug Screen. Data for the bub3 strain (AID 167); settings: S. cerevisiae bub3 mutant strain, at 50.0 µM, stronger effect = higher value
Outline: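 In this screen, a yeast mutant lacking normal mitotic checkpoint function is challenged with compound. Relative growth versus vehicle gives the inhibition value.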

[6] = NCI Yeast Anticancer Drug Screen. Data for the mlh1 rad18 strain (AID 175); settings: S. cerevisiae mlh1 rad18 strain growth inhibition; at 50.0 µM; stronger effect = higher value
Outline: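 Yeast w/ defined DNA-repair lesions; compound exposure; growth vs vehicle controls → % inhibition.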

Measured: growth inhibition

CC(O)C([NH-])C(=O)O.CC([NH-])C(=O)O.[Cu+2] (stereo unspecified)
inactive: [1] 26.6% | [2] 15.7% | [3] 6.95% | [4] 12.7% | [5] 13.3% | [6] 15.4%

CCCCCCCCCCCCCCCC(=O)OCC1OC(n2ccc(N)nc2=O)C(O)C1O (stereo unspecified)
inactive: [1] -1.2% | [2] -10.3% | [3] 3.2% | [4] 8.2% | [5] 4.1% | [6] -2.8%

Cc1ccc(S(=O)(=O)NC(=O)c2ncn(C3OC(CO)C(O)C3O)c2N)cc1 (stereo unspecified)
inactive: [1] -5.15% | [2] 10.8% | [3] 12.7% | [4] 15.1% | [5] 1.5% | [6] 1.55%

CN(C)c1ccc2c(N(C)C)cc(N(C)C)[n+](C)c2c1
inactive: [1] 7.8% | [2] -23.1% | [3] -12.8% | [4] 15.2% | [5] -2% | [6] -22.4%

O=C(Cc1c[nH]c2ccccc12)N/N=C/c1ccccc1[N+](=O)[O-]
inactive: [1] 18.9% | [2] -4.75% | [3] 10.1% | [4] 1.1% | [5] 14.7% | [6] 17.3%

O=c1[nH]nc(S(=O)(=O)NC2CCCCC2)c(=O)[nH]1
inactive: [1] 12.6% | [2] -13.1% | [3] -7.3% | [4] -20.9% | [5] 2.65% | [6] 5.6%

CC(=NCc1ccccc1)c1c(C)cc(=O)n(-c2ccccc2)c1O
inactive: [1] -12.8% | [2] -6.45% | [3] -6.15% | [4] -70.5% | [5] -24.8% | [6] -12%

NCCCNCCS
inactive: [1] 19.6% | [2] 1.5% | [3] 22.6% | [4] 18.3% | [5] 2.5% | [6] 17.1%

c1ccc(C2=NCCN2)nc1
inactive: [1] 8.1% | [2] 0.9% | [3] -5.7% | [4] -1.15% | [5] 0.65% | [6] 6.55%

O=C1CC2C(=O)N(Cc3ccccc3)C(=O)C2C(=O)N1 (stereo unspecified)
inactive: [1] -3.1% | [2] -12.9% | [3] -5.3% | [4] 1.85% | [5] -3.1% | [6] 1.25%

C/C=N/Nc1ccccc1
inactive: [1] 24.8% | [2] -1.4% | [3] 18.2% | [4] 32.9% | [5] 31.9% | [6] 30%

CCCCNC(=O)OCCN(C)CCOC(=O)NCCCC
inactive: [1] -15.7% | [2] -21.9% | [3] -17.2% | [4] 3.05% | [5] 6.2% | [6] 3.55%

Cc1cc(N(CCC#N)CCC#N)ccc1/C(N=Nc1ccc(Cl)cc1)=N\NC(=O)c1ccccc1
inactive: [1] 1.3% | [2] -2.65% | [3] -0.5% | [4] -10.2% | [5] -7.3% | [6] -31.1%

COC(=O)c1ccccc1NN=Nc1ccccc1Cl
inactive: [1] 3.5% | [2] -17.7% | [3] -0.95% | [4] 8.3% | [5] 6.4% | [6] 11.1%

O=C(O)CCCCn1cnc2c(=S)nc[nH]c21
inactive: [1] -6.1% | [2] -5.85% | [3] -13.7% | [4] -7.3% | [5] -44% | [6] -5%

O=C(OCCSC(=S)N1CCCCC1)c1ccccc1
inactive: [1] -13.5% | [2] -8.6% | [3] 2.4% | [4] -11.9% | [5] 16.6% | [6] -0.4%

Cc1cc(N(CCC#N)CCC#N)ccc1/C=C(\NC(=O)/C=C/c1ccccc1)C(N)=O
inactive: [1] 3.15% | [2] -7.85% | [3] 15.1% | [4] -10.6% | [5] -33.1% | [6] -15.8%

CC(C)CC1=[N+]=C(NC#N)N=C(CCC(=O)Nc2ccccc2[N+](=O)[O-])C1
inactive: [1] -10.1% | [2] -5.5% | [3] -5.55% | [4] 20.9% | [5] 0.65% | [6] 1.7%

CC1CC[P+](C)(Cc2ccccc2)C1 (mixture of isomers)
inactive: [1] 8.7% | [2] 0.8% | [3] -18.4% | [4] 1.9% | [5] 5.45% | [6] 18.6%

COc1ccc(-c2cc(=O)c3c(O)cc(O)c(-c4cc(-c5cc(=O)c6c(O)cc(OC)cc6o5)ccc4OC)c3o2)cc1
inactive: [1] 39.1% | [2] 17.1% | [3] 5.55% | [4] 24.6% | [5] 27.3% | [6] 20%

CCC(=O)C(C)C(=O)N(CC(C)C)CC(C)C (stereo unspecified)
inactive: [1] -12.7% | [2] -6.85% | [3] -5.3% | [4] -11.8% | [5] -0.2% | [6] -19.8%
